Calls of active or inactive are those of the source. How the source made its calls: active means hit-call score of the fitted dose curve at least 0.9, where 1 is the maximum; inactive means score below 0.9.
Assay: APR_HepG2_p53Act_72hr: Apredica 72-hour HepG2 Assay for p53 Activation (AID 2282923);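 further: average cellular p53 protein immunofluorescence intensity in HepG2 cells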
Conditions: high-content imaging, actives raise or lower the signal
Procedure, shortened: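 Cells were dosed for 72 hr with compounds at 0.39–200 uM in duplicate (final DMSO 0.5% v/v), then fixed in 3.7% formaldehyde, permeabilized with Triton X-100 and immunostained for p53 (Cy5) with Hoechst 33342 nuclear counterstain.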

outcome, inactive:
CS(=O)(=O)c1ccc([C@@H](CC2CCCC2)C(=O)Nc2cnccn2)cc1Cl

AC50, active:
O=C(c1ccccc1)c1ccccc1 0.304 µM
CCCCc1oc2ccccc2c1C(=O)c1cc(I)c(OCCN(CC)CC)c(I)c1 75.5 µM
O=C(CCCN1CCC(O)(c2ccc(Cl)cc2)CC1)c1ccc(F)cc1 37.3 µM

Assay: APR_HepG2_MitoMass_72hr: Apredica 72-hour HepG2 Assay for Mitochondrial Mass (AID 2282924);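 further: MitoTracker Red CMXRos stain intensity per cell imaged as mitochondrial mass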
Conditions: high-content imaging, actives raise or lower the signal
Procedure, shortened: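 HepG2, 72 hr cmpd, 10 conc 0.39–200 uM in dup, DMSO 0.5% v/v. MitoTracker Red CMXRos 250 nM 30 min pre-fix; formaldehyde 3.7% fix 30 min RT. HCS imaging, gain/loss fit vs DMSO.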

outcome, inactive:
CS(=O)(=O)c1ccc([C@@H](CC2CCCC2)C(=O)Nc2cnccn2)cc1Cl
O=C(c1ccccc1)c1ccccc1
CCCCC=O
O=C1NS(=O)(=O)c2ccccc21
CCCCCCCCCCCCOS(=O)(=O)O
CCCCCCCCCCCCCCC
CN(Cc1cnc2nc(N)nc(N)c2n1)c1ccc(C(=O)N[C@@H](CCC(=O)O)C(=O)O)cc1
CN(C)CCOC(c1ccccc1)c1ccccc1
CC(=O)Nc1ccc(O)cc1

AC50, active:
N=C(N)c1ccc(OCCCCCOc2ccc(C(=N)N)cc2)cc1 11.3 µM
CCCCc1oc2ccccc2c1C(=O)c1cc(I)c(OCCN(CC)CC)c(I)c1 52.6 µM
Cc1[nH]nc2c1N=C(c1ccccc1Cl)c1cc([N+](=O)[O-])ccc1N2 0.248 µM
O=C(CCCN1CCC(O)(c2ccc(Cl)cc2)CC1)c1ccc(F)cc1 30.8 µM
